Experimental data: ChEMBL document CHEMBL3988442, “University of Dundee, Small-Polar-MMV Screening Library” (2021)
Out of some 48,000 compounds screened, about 13,000 (27%) showed an effect of 50% or more. The list shows a part of the results.

Each molecule was assayed on Wolbachia pipientis (assay: Anti-Wolbachia Cell-Based Screen). Conditions: 5 µM.
Assay type: functional
Set-up: scale not given: in the data most compounds retested in dose-response had high values

**Q.** With `N#CC1(c2ccccc2)CCN(C(=O)CN2C(=O)CCNC2=O)CC1` as the molecule, how does the “Percent Effect” value read?
**A.** -11.36%

**Q.** `CC(C)CN1CCC2(CC1)CN(C(=O)C(C)C)C2.O=C(O)C(F)(F)F` was tested. Which “Percent Effect” value did it give?
**A.** -9.801%

**Q.** How did the “Percent Effect” value turn out when `CN1CCN(S(C)(=O)=O)Cc2cccnc21` was run?
**A.** 126.5%

**Q.** Which “Percent Effect” value does the source give for `Cc1noc(C)c1C(=O)N1CCOC2(COCCN(C(C)C)C2)C1.O=C(O)C(F)(F)F` (stereo unspecified) here?
**A.** 90.48%

**Q.** For `CC(=O)N1CCOCC2(CCCNC2)C1` (stereo unspecified), which “Percent Effect” value is on record?
**A.** -30.9%

**Q.** With `O=C(C1CCC1)N1CCN(Cc2cccnc2)[C@H]2CS(=O)(=O)C[C@H]21` as the molecule, how does the “Percent Effect” value read?
**A.** -3.397%

**Q.** How did the “Percent Effect” value turn out when `CN1CCN([C@@H]2CN(C(=O)Cc3ccsc3)[C@@H]3CCCO[C@H]23)CC1.O=C(O)C(F)(F)F.O=C(O)C(F)(F)F` was run?
**A.** -4.372%

**Q.** `Fc1cccc(O[C@@H]2C[C@H]3CN(Cc4ccccn4)CCN3C2)c1.O=C(O)C(F)(F)F.O=C(O)C(F)(F)F` was tested. Which “Percent Effect” value did it give?
**A.** -1.961%

**Q.** How did the “Percent Effect” value turn out when `NCC1(c2cccc(C(F)(F)F)c2)CCOCC1` was run?
**A.** -0.8853%

**Q.** How did the “Percent Effect” value turn out when `O=C(O)C(F)(F)F.O=C(O)C(F)(F)F.O=C([C@H]1CN(Cc2cccnc2)C[C@H]2OCC[C@@H]12)N1CCCO1` was run?
**A.** -1.635%

**Q.** For `Cn1ccnc1NC[C@@H]1CCC[C@@H]2CN(Cc3cccnc3)C[C@@H]21.O=C(O)C(F)(F)F`, which “Percent Effect” value is on record?
**A.** 109.4%

**Q.** How did the “Percent Effect” value turn out when `O=C1NC[C@H]2CN(C3CCOCC3)CCN12` was run?
**A.** -8.801%

**Q.** Which “Percent Effect” value does the source give for `COCCn1c(C(=O)NCc2n[nH]c(C)n2)cc2ccccc21` here?
**A.** -4.273%

**Q.** `NC(=O)c1cnn2c1NCC(CNCC1(c3ccccc3)CCC1)C2` (stereo unspecified) was tested. Which “Percent Effect” value did it give?
**A.** 92.2%

**Q.** How did the “Percent Effect” value turn out when `CNC(=O)[C@H]1C[C@H]2OCC[C@H]2N(CC2CC2)C1.O=C(O)C(F)(F)F` was run?
**A.** -3.474%

**Q.** How did the “Percent Effect” value turn out when `CN(C)C(=O)CN1C[C@@H]2CC[C@H](C1)N(C(=O)Cc1ccccc1Cl)C2` was run?
**A.** -1.206%

**Q.** How did the “Percent Effect” value turn out when `Cl.Cl.O=C(N[C@H]1CN[C@H]2CCCO[C@H]21)c1cccnc1` was run?
**A.** -6.399%

**Q.** `Cc1cccc(CN2C[C@@H]3COC[C@]3(COCC(=O)N(C)C)C2)n1.O=C(O)C(F)(F)F.O=C(O)C(F)(F)F` was tested. Which “Percent Effect” value did it give?
**A.** 109.1%

**Q.** How did the “Percent Effect” value turn out when `CN(C(=O)Cc1ccn(C)c1)C1CCCN(C2Cc3ccccc3C2)C1` (stereo unspecified) was run?
**A.** -11.39%

**Q.** How did the “Percent Effect” value turn out when `O=C(Cc1cnc(-c2c(Cl)cccc2Cl)s1)N1CCC2(CC1)OCCO2` was run?
**A.** 110.5%

**Q.** For `O=C(O)C(F)(F)F.c1cnc(N2CCCC3(COCCN(CC4CC4)C3)C2)nc1` (stereo unspecified), which “Percent Effect” value is on record?
**A.** -4.915%

**Q.** For `CC(C)NC(=O)CN1CCSC2(CCCCC2)C1`, which “Percent Effect” value is on record?
**A.** -91.97%

**Q.** How did the “Percent Effect” value turn out when `COc1c(CNCCc2c[nH]c3ccccc23)c(C(C)C)nn1C` was run?
**A.** 95.04%

**Q.** `Cl.FC(F)(F)c1nc(C2CCCNC2)no1` (stereo unspecified) was tested. Which “Percent Effect” value did it give?
**A.** 113.6%

**Q.** For `CC(Cn1cncn1)NCc1n[nH]c2c1CCCCC2` (stereo unspecified), which “Percent Effect” value is on record?
**A.** -17.11%

**Q.** How did the “Percent Effect” value turn out when `CCCS(=O)(=O)N1CCN(CCOC)c2nc(C)ccc2C1.O=C(O)C(F)(F)F` was run?
**A.** 12.9%

**Q.** With `COC(=O)N1C[C@H]2CC[C@@H]1CN(Cc1ccncc1)C2` as the molecule, how does the “Percent Effect” value read?
**A.** -3.604%

**Q.** Which “Percent Effect” value does the source give for `Fc1cnccc1CN1CCC2(CCNCC2)C1` here?
**A.** -4.399%

**Q.** With `Cc1noc(C)c1CN1CCO[C@H]2CN(CC3CC3)C[C@H]21.O=C(O)C(F)(F)F.O=C(O)C(F)(F)F` as the molecule, how does the “Percent Effect” value read?
**A.** -4.425%

**Q.** `CCOC(=O)[C@@H]1[C@@H](c2ccccc2)CN2CCNC[C@H]12` was tested. Which “Percent Effect” value did it give?
**A.** 118.8%

**Q.** How did the “Percent Effect” value turn out when `Cc1nc(CN2CC[C@H]3[C@H]2CCN3c2ncccn2)cs1.O=C(O)C(F)(F)F.O=C(O)C(F)(F)F.O=C(O)C(F)(F)F` was run?
**A.** -7.266%

**Q.** `CCCNC1(c2ccc(Cl)cc2)CCOCC1` was tested. Which “Percent Effect” value did it give?
**A.** -6.475%

**Q.** With `CO[C@H]1CN(Cc2ccc(C)o2)[C@@H]2CCCO[C@H]12.O=C(O)C(F)(F)F` as the molecule, how does the “Percent Effect” value read?
**A.** -4.054%

**Q.** With `CCS(=O)(=O)N1CCN(CC2CC2)c2ncccc2C1` as the molecule, how does the “Percent Effect” value read?
**A.** 115%

**Q.** With `CC(C)N1CCO[C@H]2CN(C(=O)c3ccncc3F)C[C@H]21.O=C(O)C(F)(F)F` as the molecule, how does the “Percent Effect” value read?
**A.** -21.77%

**Q.** For `COCCCN1CCCC12CCN(Cc1cccnc1OC)CC2.O=C(O)C(F)(F)F.O=C(O)C(F)(F)F`, which “Percent Effect” value is on record?
**A.** -1.56%

**Q.** For `CCOCCN1CCO[C@H]2[C@H](OCc3ccccn3)CC[C@@H]21.O=C(O)C(F)(F)F.O=C(O)C(F)(F)F`, which “Percent Effect” value is on record?
**A.** 26.08%

**Q.** `COc1cc2nc(NCc3ccc(C)nc3)nc(N)c2cc1OC` was tested. Which “Percent Effect” value did it give?
**A.** 15.36%

**Q.** For `CC(C)CN1CCNC(=O)C12CCN(C(=O)c1ccccn1)CC2`, which “Percent Effect” value is on record?
**A.** -2.981%

**Q.** Which “Percent Effect” value does the source give for `O=C(CN1CCN(C(=O)Cc2ccc3c(c2)OCCO3)CC1)NC1CC1` here?
**A.** 5.479%

**Q.** Which “Percent Effect” value does the source give for `CC(Cc1c(F)cccc1F)NC(=O)CSCC(N)=O` (stereo unspecified) here?
**A.** -4.817%

**Q.** With `CCn1cc(CN2CCCN(C(=O)Cc3ccc(C)nc3)CC2)cn1` as the molecule, how does the “Percent Effect” value read?
**A.** 6.063%

**Q.** `CC[C@@H]1N(Cc2cccnc2)CCC[C@]12CCC(=O)N2C.O=C(O)C(F)(F)F.O=C(O)C(F)(F)F` was tested. Which “Percent Effect” value did it give?
**A.** 114.6%

**Q.** With `OCC1N(Cc2ccco2)[C@H]2CC[C@]1(O)CC2` (stereo partly specified) as the molecule, how does the “Percent Effect” value read?
**A.** 109.9%

**Q.** How did the “Percent Effect” value turn out when `CCOc1ccc(C2SCC(=O)Nc3c2c(=O)[nH]n3C(C)C)cc1` (stereo unspecified) was run?
**A.** 112%

**Q.** How did the “Percent Effect” value turn out when `CC(=O)N1CCC(CCNC(C)Cc2ccc(F)cc2)CC1` (stereo unspecified) was run?
**A.** 3.455%

**Q.** For `CN1CCN(c2ccc(F)cc2C(N)=O)CC1`, which “Percent Effect” value is on record?
**A.** 129.8%

**Q.** How did the “Percent Effect” value turn out when `Cc1ccc(C(=O)N2C[C@H]3CNC[C@H]3C2)cn1` was run?
**A.** 11.13%

**Q.** How did the “Percent Effect” value turn out when `Cc1ccc(CN2CCO[C@H]3[C@@H](OCc4cccnc4)CC[C@@H]32)o1.O=C(O)C(F)(F)F.O=C(O)C(F)(F)F` was run?
**A.** 111.1%

**Q.** `Cc1csc(CN2CC[C@H]3C[C@H](c4ccncn4)O[C@@H]3C2)n1` was tested. Which “Percent Effect” value did it give?
**A.** 0.9996%

**Q.** For `CCNC(=O)CCC(=O)NC(C)Cc1ccccc1Br` (stereo unspecified), which “Percent Effect” value is on record?
**A.** 15.31%

**Q.** For `CCc1cnc(N2CC3(CCN(Cc4ccsc4)C3)C2)nc1.O=C(O)C(F)(F)F`, which “Percent Effect” value is on record?
**A.** 18.1%

**Q.** How did the “Percent Effect” value turn out when `CCCNC(=O)c1cn(C(C)(C)C)c2ncccc12` was run?
**A.** 115.3%

**Q.** Which “Percent Effect” value does the source give for `CN1CCC2(CC1)C(=O)N(C)c1ccc(F)cc12.Cl` here?
**A.** -19.58%

**Q.** Which “Percent Effect” value does the source give for `Fc1cnccc1CN1CCC2(CCN2c2ncccn2)C1.O=C(O)C(F)(F)F` (stereo unspecified) here?
**A.** -1.377%

**Q.** How did the “Percent Effect” value turn out when `CC(=O)N1C[C@H]2CNC[C@@]2(C(=O)NCCCOc2cccnc2)C1` was run?
**A.** -25.71%
